Results filed as inconclusive are left out. Calls of active or inactive are those of the source. Unless noted, the call rests on the fitted dose curve; in most records, active means well fitted curve in either direction with a large enough effect (not every such curve was filed as active); inconclusive means small, poorly fitted or top-dose-only effect, or another doubt; inactive means flat fitted curve, though single readings scatter. Where only a bound is given, the exact number is not on record here.

Assay [1] addresses Lysosomal acid glucosylceramidase (Homo sapiens) (UniProt P04062). Kind of assay: Glucocerebrosidase-p2 (AID 348; in the data active means potency below about 10 µM; further: potency means the concentration at half of the fitted maximal effect). The note with it: purified GBA, blue fluorogenic substrate, 40 min. The essentials: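 Normal human glucocerebrosidase (0.2 nM) with blue fluorogenic substrate (80 uM final) in citrate/phosphate pH 5.9 with 10mM sodium taurocholate, 0.01% tween-20; 40 min RT, NaOH/glycine stop; fluorescence Ex 365/Em 440; AC50 from a titration from 0.6 nM upwards.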

Assay [2] is described as follows: AP1 Signaling Pathway (AID 357).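 Further: ME-180 reporter cells stimulated with EGF at its EC50 level; on the % scale 0 is the no-effect control and ±100 the full control effect.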 The following applies: ME-180 AP-1-bla reporter, EGF-induced, beta-lactamase ratio, 5 h; at 7.69 µM (top of the series) unless noted. The essentials:
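Cells are seeded overnight, exposed to compound titrations and an EC50 level of EGF for 5 hours at 37 °C, then loaded with CCF4 dye for 2.5 hours. Beta-lactamase activity under the AP-1 element is read as a blue/green ratio.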

Assay [3] in a line: NFAT Signaling Pathway (AID 444).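 Further: carbachol stimulus at about its EC50 of 1 µM final; on the % scale 0 is the no-effect control and ±100 the full control effect.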 The note with it: Jurkat NFAT-bla M1, carbachol, beta-lactamase ratio, 5 h; at 7.69 µM (top of the series) unless noted. Put shortly: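 Read-out: CCF4 FRET ratio (460 nm/530 nm) after 1 h RT dye loading, used for %activity and AC50 from titration series. Cells: Jurkat NFAT-β-lactamase/M1 line, treated with compound plus 1 uM carbachol for 5 h, 37 °C.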

A short description of assay [4]: Stat Signaling Pathway (AID 446).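 Further: ME-180 cervical cancer cells given 40 pM IL-6 alongside compound; SIE-controlled beta-lactamase reporter measured as 460/530 nm FRET emission ratio; on the % scale 0 is the no-effect control and ±100 the full control effect.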 The following applies: ME-180 (cervical carcinoma) SIE beta-lactamase reporter, IL-6 stimulated, 5 h; at 7.69 µM (top of the series) unless noted. Put shortly: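 Emission at 460 and 530 nm (excitation 405 nm) reports SIE-controlled beta-lactamase in ME-180 cells. Cells received compound with 40 pM IL-6 for 5 hrs at 37 C; data scaled between 300 pM IL-6 and 125 nM JAK-inhibitor controls.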

Assay [5] addresses Glucocorticoid receptor (Homo sapiens) (UniProt P04150). Kind of assay: GR-EFC Redistribution (AID 451; calls by dose curve; further: potency means the concentration at half of the fitted maximal effect). The note with it: CHO-K1 GR-EFC translocation, beta-gal luminescence, 2 h. Put shortly: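 Translocation of GR-ED fusion to nuclear EA restores b-gal, read by luminescence after 1 h room-temperature detection. Engineered CHO-K1 biosensor cells, 1,000/well, exposed 2 h at 37 C to titrations up to 46 uM final.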

For assay [6], the target named is Mitogen-activated protein kinase 10 (Mus musculus) (UniProt Q61831). As to the kind of experiment: JNK3 AlphaScreen Assay (AID 530).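 Further: kinase came from lysate of stimulated human HepG2 cells; signal reports phosphorylation of biotinylated GST-cJun 1-79 at Ser73 with 10 µM ATP; on the % scale 0 is the no-effect control and ±100 the full control effect.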 The note with it: JNK3 lysate, c-Jun phosphorylation; series mostly up to 57.1 µM. Put shortly: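 Kinase buffer: 20 mM Tris-HCl pH 7.6, 10 mM MgCl2, 1 mM DTT, 0.1 mM Na3VO4, 0.01% Tween-20; ATP 10 uM. Substrate biotin-GST-cJun(1-79), enzyme from activated HepG2 lysates. Detection by Ser73 phospho-antibody AlphaScreen.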
(In general: Alpha assays give light when donor and acceptor beads are brought close together.)

For assay [7], the target named is 3',5'-cyclic-AMP phosphodiesterase 4B (Homo sapiens) (UniProt Q07343). As to the kind of experiment: qHTS Assay for Inhibitors of PDE-IV (AID 607; active means well fitted activation curve with a large enough effect in the main read-out, with a control signal flat, not every such curve was filed as active; further: % of control where 0% means no effect). The note with it: HEK293 ACTOne CNG channel cells, membrane potential fluorescence; series mostly up to 22.9 µM. The essentials:
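The readout is membrane depolarisation from a cAMP-sensing CNG channel, detected with a potential dye at ex 535/em 590. Cells were HEK293-derived (endogenous PDE-IV) at 1000 cells/well, titrated up to 22.9 uM final.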

Assay [8] addresses Cytochrome P450 3A4 (Homo sapiens) (UniProt P08684). Kind of assay: qHTS Assay for Activators of Cytochrome P450 3A4 (AID 885; active means well fitted curve in the direction sought with a large enough effect; an effect the other way counts as inactive or inconclusive; further: nearly all actives have a fitted effect of over 65% in size). The following applies: recombinant CYP3A4, Luciferin-PPXE luminescence, 60 min; series mostly up to 57.1 µM. The essentials:
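Activators are scored by enhanced luminescence from CYP3A4 conversion of luciferin-PPXE (25uM, equal to KM) to luciferin, after 60 min at RT with an NADPH-regenerating system.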
(qHTS replaces the single test concentration by a dilution series.)

Assay [9] in a line: qHTS Assay for Lipid Storage Modulators (AID 1519; calls by dose curve). The following applies: Drosophila S3 cells, BODIPY lipid droplet/cell ratio, laser cytometry, cells loaded with oleic acid; for activity change, negative = inhibition: at 57.5 µM (top of the series). Put shortly: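 Cells seeded at 5,000 per well were treated with compounds over a concentration series and loaded with oleic acid (400 uM, as added). Lipid droplet fluorescence (488 nm excitation, 500-530 nm channel) was read by laser-scanning cytometry and normalized to 20 uM Triacsin C.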

A short description of assay [10]: Primary qHTS for small molecule stabilizers of the endoplasmic reticulum resident proteome: Secreted ER Calcium Modulated Protein (SERCaMP) assay (AID 1508630; active means well fitted curve in the direction sought with a large enough effect; an effect the other way counts as inactive or inconclusive; further: on the % scale 0 is the no-effect control and ±100 the full control effect). The note with it: SH-SY5Y GLuc-SERCaMP (Gaussia luciferase released on ER calcium loss) secretion, thapsigargin, luminescence; series mostly up to 38.4 µM. Put shortly:
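The SH-SY5Y reporter protocol was run at 3 concentrations up to 38.3 uM (primary) or 11 concentrations (follow-up): 16 h compound, 100 nM thapsigargin for 4 h, then extracellular luciferase luminescence.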

The target of assay [11] is Cytochrome P450 1A2 (Homo sapiens) (UniProt P05177). Kind of assay: p450-cyp1a2 (AID 410; calls by dose curve; further: potency means the concentration at half of the fitted maximal effect). The note with it: recombinant CYP1A2, luciferin-ME demethylation, luminescence; series mostly up to 57 µM. The essentials: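 20nM CYP1A2, 100uM Luciferin-ME (=Km), 100mM KPO4; cpd 10 min RT; +NADPH regen, 60 min RT; stop/detect 20 min; luminescence. Normalized to furafylline 57 uM = full inhibition.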

Assay [12] concerns the target Glucocorticoid receptor (Homo sapiens) (UniProt P04150). Kind of assay: GR-GFP Redistribution (AID 450;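 active means compounds whose dose series gives a full or clear partial fitted curve of increased nuclear translocation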; further: potency means the concentration at half of the fitted maximal effect). The note with it: U2OS GR-GFP nuclear translocation, laser cytometry, 2 h.
Assay [13] has as its target Dual specificity protein kinase CLK4 (Homo sapiens) (UniProt Q9HAZ1). Kind of assay: qHTS Assay for Inhibitors of CDC-like Kinase 4 (Kinase-Glo Assay) (AID 1770; active means well fitted curve in the direction sought with a large enough effect; an effect the other way counts as inactive or inconclusive; further: nearly all actives have a fitted effect of over 65% in size; further: potency means the concentration at half of the fitted maximal effect). The note with it: recombinant Clk4, Kinase-Glo ATP depletion luminescence; series mostly up to 66.7 µM. Put shortly:
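Inhibition was judged from remaining ATP, measured by Ultra-Glo luciferase bioluminescence after Clk4 (25 nM) had acted on RS peptide at 1 uM ATP for 4.5 hours, room temperature.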

The target is the same in assay [14]. As to the kind of experiment: qHTS Assay for Inhibitors of CDC-like Kinase 4 (ADP-Glo Assay) (AID 1771; active means well fitted curve in the direction sought with a large enough effect; an effect the other way counts as inactive or inconclusive; further: nearly all actives have a fitted effect of over 70% in size; further: potency means the concentration at half of the fitted maximal effect). The note with it: recombinant CLK4, ADP-Glo luminescence; series mostly up to 80 µM. Put shortly:
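25 nM Clk4, 100 uM RS peptide, 1 uM ATP (final); 2 mM MgCl2, 0.5 mM EGTA, 2.5 mM DTT, 0.01% Triton X-100; 1 hr RT. ADP-Glo readout: ATP depletion 45 min, conversion/luciferase 30 min, luminescence.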

For assay [15] the target is unchanged. As to the kind of experiment: qHTS Assay for Inhibitors of CDC-like Kinase 4 (ADP-FP Assay) (AID 1795; active means well fitted curve in the direction sought with a large enough effect; an effect the other way counts as inactive or inconclusive;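 further: recombinant human CLK4 phosphorylating RS repeat peptide at 1 µM ATP; on the % scale 0 is the no-effect control and ±100 the full control effect; nearly all actives have a fitted effect of over 60% in size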). The following applies: Transcreener ADP fluorescence polarization; series mostly up to 50 µM. The essentials:
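Inhibition of ADP formation by 6.25 nM Clk4 is measured using 1 uM ATP and 100 uM RS repeat peptide over one hour. Produced ADP displaces a fluorescent tracer from antibody, lowering polarization.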

Assay [16] has as its target Ubiquitin carboxyl-terminal hydrolase 1 (Homo sapiens) (UniProt O94782). As to the kind of experiment: Inhibitors of USP1/UAF1: Pilot qHTS (AID 504865; active means well fitted curve in the direction sought with a large enough effect; an effect the other way counts as inactive or inconclusive;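 further: rhodamine fluorescence freed from ubiquitin-rhodamine substrate followed over time; top concentration of the series differs between compounds; on the % scale 0 is the no-effect control and ±100 the full control effect; nearly all actives have a fitted effect of over 35% in size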). The following applies: purified USP1/UAF1, Ub-rhodamine cleavage fluorescence; series mostly up to 54.9 µM. Put shortly:
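Kinetic fluorescence assay: 1nM USP1/UAF1, 15 min compound preincubation, then 150nM Ub-Rho; 480/540 nm.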

The mark [17] stands for this setting: measured here: cell count channel max response.
Where [18] appears, read: measured here: lipid channel max response.

Chain of Ubiquitin carboxyl-terminal hydrolase 1 (Homo sapiens) (O94782 whole entry, looked up): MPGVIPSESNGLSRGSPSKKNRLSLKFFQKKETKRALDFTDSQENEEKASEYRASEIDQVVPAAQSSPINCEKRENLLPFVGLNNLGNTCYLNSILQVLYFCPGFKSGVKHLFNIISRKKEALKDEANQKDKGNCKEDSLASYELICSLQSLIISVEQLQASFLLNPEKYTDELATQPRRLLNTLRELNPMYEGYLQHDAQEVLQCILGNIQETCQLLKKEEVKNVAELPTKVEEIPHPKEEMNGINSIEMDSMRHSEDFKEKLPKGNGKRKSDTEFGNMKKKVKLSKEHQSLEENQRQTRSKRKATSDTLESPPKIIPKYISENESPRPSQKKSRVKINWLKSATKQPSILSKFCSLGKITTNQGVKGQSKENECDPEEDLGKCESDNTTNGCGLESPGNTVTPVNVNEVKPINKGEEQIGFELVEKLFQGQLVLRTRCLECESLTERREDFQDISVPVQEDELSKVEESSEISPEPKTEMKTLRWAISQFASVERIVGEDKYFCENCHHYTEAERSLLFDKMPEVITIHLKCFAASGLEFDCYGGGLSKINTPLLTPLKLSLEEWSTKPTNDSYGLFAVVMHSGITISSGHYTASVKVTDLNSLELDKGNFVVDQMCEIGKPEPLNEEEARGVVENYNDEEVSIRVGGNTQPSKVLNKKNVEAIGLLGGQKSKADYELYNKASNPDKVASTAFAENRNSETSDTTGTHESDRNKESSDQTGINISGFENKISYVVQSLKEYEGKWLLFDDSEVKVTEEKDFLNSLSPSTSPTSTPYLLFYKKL
Chain of Lysosomal acid glucosylceramidase (Homo sapiens) (P04062 whole entry, looked up): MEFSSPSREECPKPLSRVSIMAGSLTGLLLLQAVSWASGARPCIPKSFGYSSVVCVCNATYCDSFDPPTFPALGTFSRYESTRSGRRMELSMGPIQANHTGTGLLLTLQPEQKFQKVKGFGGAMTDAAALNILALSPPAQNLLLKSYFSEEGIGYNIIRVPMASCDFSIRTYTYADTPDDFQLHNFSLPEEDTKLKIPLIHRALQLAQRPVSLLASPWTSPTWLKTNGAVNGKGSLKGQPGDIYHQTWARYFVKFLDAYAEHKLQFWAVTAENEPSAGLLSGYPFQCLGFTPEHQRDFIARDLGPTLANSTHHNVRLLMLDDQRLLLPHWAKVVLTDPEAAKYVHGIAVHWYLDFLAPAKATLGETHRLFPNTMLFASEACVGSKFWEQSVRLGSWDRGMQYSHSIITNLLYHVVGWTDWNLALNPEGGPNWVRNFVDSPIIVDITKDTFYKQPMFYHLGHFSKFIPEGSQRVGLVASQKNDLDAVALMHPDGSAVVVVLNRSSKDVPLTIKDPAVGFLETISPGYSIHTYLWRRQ
Chain of Glucocorticoid receptor (Homo sapiens) (P04150 whole entry, looked up, the tested form may be a part): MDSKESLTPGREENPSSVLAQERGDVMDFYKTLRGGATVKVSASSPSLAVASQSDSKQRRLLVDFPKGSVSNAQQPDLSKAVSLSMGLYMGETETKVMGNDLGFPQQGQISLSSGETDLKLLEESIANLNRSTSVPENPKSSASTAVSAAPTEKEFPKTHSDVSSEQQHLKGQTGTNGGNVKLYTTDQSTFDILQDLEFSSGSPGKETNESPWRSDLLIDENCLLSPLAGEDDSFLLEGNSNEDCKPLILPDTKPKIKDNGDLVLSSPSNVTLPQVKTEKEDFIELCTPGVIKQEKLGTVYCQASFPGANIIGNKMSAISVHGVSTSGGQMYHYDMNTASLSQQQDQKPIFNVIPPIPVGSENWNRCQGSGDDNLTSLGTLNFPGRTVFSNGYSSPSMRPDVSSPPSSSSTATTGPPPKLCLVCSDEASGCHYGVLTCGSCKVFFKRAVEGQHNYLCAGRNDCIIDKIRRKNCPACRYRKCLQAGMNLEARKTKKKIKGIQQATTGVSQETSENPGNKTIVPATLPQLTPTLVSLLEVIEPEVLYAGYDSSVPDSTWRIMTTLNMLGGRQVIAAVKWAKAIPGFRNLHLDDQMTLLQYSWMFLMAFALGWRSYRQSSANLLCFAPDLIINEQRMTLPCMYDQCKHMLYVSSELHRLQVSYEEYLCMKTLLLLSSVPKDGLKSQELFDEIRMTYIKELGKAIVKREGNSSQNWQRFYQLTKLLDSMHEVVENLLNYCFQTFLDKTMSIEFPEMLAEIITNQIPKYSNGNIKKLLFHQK
Chain of Dual specificity protein kinase CLK4 (Homo sapiens) (Q9HAZ1 whole entry, looked up): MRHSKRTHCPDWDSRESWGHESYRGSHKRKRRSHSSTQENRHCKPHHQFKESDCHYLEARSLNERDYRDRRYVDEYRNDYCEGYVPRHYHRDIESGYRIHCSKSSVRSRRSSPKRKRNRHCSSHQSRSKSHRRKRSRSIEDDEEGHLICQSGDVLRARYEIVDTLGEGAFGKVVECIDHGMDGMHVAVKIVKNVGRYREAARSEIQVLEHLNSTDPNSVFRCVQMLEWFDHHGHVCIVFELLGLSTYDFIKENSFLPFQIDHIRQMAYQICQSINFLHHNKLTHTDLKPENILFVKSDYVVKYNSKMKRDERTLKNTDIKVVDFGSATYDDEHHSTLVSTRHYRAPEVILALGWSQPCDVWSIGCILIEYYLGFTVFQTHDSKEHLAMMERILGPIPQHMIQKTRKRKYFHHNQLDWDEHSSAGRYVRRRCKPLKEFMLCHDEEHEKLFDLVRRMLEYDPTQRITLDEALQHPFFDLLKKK
Chain of Cytochrome P450 3A4 (Homo sapiens) (P08684 whole entry, looked up): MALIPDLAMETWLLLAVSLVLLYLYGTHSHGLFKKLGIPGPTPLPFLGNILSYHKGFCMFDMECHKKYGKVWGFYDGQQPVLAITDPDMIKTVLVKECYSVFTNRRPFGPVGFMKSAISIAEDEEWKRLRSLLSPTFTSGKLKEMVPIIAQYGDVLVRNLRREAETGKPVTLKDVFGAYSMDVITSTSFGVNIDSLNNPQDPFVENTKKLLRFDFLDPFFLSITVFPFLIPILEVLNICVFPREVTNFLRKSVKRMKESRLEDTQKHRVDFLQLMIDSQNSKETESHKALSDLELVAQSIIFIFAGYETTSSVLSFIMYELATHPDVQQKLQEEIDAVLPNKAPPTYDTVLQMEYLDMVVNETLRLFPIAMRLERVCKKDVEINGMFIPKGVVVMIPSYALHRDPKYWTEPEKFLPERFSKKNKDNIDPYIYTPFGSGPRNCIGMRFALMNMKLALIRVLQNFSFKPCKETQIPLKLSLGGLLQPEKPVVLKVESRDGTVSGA
Chain of 3',5'-cyclic-AMP phosphodiesterase 4B (Homo sapiens) (Q07343 whole entry, looked up): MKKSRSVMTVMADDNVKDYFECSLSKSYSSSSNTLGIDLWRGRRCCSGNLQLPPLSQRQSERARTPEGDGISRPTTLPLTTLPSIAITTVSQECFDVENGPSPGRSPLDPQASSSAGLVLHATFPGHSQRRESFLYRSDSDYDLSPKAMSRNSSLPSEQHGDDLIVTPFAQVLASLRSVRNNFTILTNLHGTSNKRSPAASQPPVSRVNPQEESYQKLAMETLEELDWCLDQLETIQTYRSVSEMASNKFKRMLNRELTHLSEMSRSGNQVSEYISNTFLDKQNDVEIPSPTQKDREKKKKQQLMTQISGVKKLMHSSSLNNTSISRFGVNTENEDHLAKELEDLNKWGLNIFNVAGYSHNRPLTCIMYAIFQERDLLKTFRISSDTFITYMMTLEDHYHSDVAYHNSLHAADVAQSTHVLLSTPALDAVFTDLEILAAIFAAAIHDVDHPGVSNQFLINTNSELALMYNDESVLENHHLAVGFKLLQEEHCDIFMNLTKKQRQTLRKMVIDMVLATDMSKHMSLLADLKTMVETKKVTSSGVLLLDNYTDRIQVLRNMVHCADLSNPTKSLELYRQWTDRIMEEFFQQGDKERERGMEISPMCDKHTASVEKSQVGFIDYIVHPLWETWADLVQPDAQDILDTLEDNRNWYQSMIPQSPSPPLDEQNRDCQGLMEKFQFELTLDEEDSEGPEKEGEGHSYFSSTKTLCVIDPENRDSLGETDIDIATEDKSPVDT
Chain of Cytochrome P450 1A2 (Homo sapiens) (P05177 whole entry, looked up): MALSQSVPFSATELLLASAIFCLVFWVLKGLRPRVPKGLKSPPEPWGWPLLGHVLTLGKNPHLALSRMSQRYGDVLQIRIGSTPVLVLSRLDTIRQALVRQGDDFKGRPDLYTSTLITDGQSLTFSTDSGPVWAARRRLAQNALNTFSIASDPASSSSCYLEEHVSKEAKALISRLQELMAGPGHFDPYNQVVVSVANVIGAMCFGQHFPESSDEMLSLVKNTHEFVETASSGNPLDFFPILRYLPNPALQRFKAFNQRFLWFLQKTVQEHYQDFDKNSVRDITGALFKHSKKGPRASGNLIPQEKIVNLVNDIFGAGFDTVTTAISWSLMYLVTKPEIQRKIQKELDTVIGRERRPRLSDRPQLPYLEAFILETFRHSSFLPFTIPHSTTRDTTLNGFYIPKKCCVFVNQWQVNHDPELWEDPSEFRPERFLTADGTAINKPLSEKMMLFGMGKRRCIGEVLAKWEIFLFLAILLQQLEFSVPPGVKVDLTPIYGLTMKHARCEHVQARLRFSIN

As to `N#Cc1ccc(CN2CCCC3(CCN(C(=O)c4cccc(F)c4)CC3)C2)cc1`, the Potency was > 11.4 µM (inactive) in assay [1] and > 46 µM (inactive) in assay [5]. The activity change, negative = inhibition in [2] is 19.4% (inactive); in assay [3], -65.7% (active); in [9], 2.12% (inactive). In addition, the activity, negative = inhibition in [4] is -5.26% (inactive). Further, the outcome in [6] was inactive. For the same molecule, the Potency entry in assay [7], in [8] and in [10] was “inactive” each time. Moreover, the max response in [9] (setting [17]) stood at 15%; in assay [9] (setting [18]), 19.8%.
Regarding `O=C(c1ccco1)N1CCC2(CCCN(C(c3ccccc3)c3ccccc3)C2)CC1`, the Potency was > 11.4 µM (inactive) in assay [1] and > 46 µM (inactive) in [5]. Besides, the results for the activity change, negative = inhibition in assay [2], in assay [3] and in assay [9] were 26.1% (inactive), -80.8% (active) and 2.05% (inactive), respectively. In addition, the activity, negative = inhibition in assay [4] is 19.8% (inactive). Besides, in [6], the result was inactive. The Potency entry in [7], in [8] and in assay [10] was “inactive” each time. Besides, the values for the max response in assay [9] (setting [17]) and in assay [9] (setting [18]) were 10.3% and 13.5%, respectively.
As for `CS(=O)(=O)N1CCC[C@@]2(CCN(Cc3ccccc3)C2)C1`, the Potency in [1] is > 11.4 µM (inactive); in [5], > 46 µM (inactive). In addition, the activity change, negative = inhibition is 0.761% (inactive) in [2], 1.85% (inactive) in assay [3] and 2.55% (inactive) in assay [9]. Besides, the activity, negative = inhibition in assay [4] was 23.6% (inactive). Also, the outcome in [6] was inactive. Further, the Potency result in assay [7] and in [10] was “inactive” each time. Also, the max response amounted to 2.42% in [9] (setting [17]) and 7.6% in [9] (setting [18]).
Turning to `CN(C)c1ncc2nc(-c3cc(F)cc(F)c3)c(=O)n(C[C@H]3CCCO3)c2n1`, the Potency in assay [1] was > 11.4 µM (inactive); in [11], 79.4 nM (active); in assay [12], > 9.22 µM (inactive); in assay [5] it was > 46 µM (inactive). Further, the activity change, negative = inhibition in [2] is 19.6% (inactive); in [3], 9.35% (inactive). The activity, negative = inhibition in [4] was 29.3% (inactive). In addition, the call in [6] was inactive. Further, the Potency entry in [13], in assay [14], in [15], in [16] and in assay [10] was “inactive” throughout.
As to `O=C(Nc1ccccc1)N1CC2(CCN(C(=O)c3cccc(F)c3)CC2)C1`, the Potency was > 11.4 µM (inactive) in assay [1] and > 46 µM (inactive) in [5]. The activity change, negative = inhibition in assay [2] was 13.2% (inactive); in [3], 14.3% (inactive); in [9], 5.53% (inactive). Moreover, the activity, negative = inhibition in assay [4] is 0.524% (inactive). Also, in [6], the molecule was called inactive. Besides, the Potency entry in assay [7] and in assay [10] was “inactive” each time. The max response in assay [9] (setting [17]) is 9.88%; in [9] (setting [18]) it was 20.2%.
Regarding `CN(C)c1ncc2nc(-c3ccccc3)c(=O)n(C[C@H]3CCCO3)c2n1`, the Potency in [1] is > 11.4 µM (inactive); in assay [12] it was > 9.22 µM (inactive); in [5], > 46 µM (inactive). Besides, the activity change, negative = inhibition was 11.9% (inactive) in assay [2] and 24.6% (inactive) in assay [3]. In addition, in assay [4], the activity, negative = inhibition was 20.6% (inactive). Moreover, the Potency result in assay [8], in assay [13], in [14], in [16] and in assay [10] was “inactive” throughout.
As for `Clc1ccccc1-c1ccc2ncnc(N3CCNCC3)c2c1`, the Potency in [1] is > 11.4 µM (inactive); in assay [11], 2000 nM (active); in assay [12], > 46 µM (inactive); in assay [5] it was > 46 µM (inactive); in assay [13] it was 15.8 µM (active); in assay [14], 28.2 µM (active). The activity change, negative = inhibition in assay [2] is 19.1% (inactive); in [3], -4.54% (inactive); in [9] it was 5.35% (inactive). Besides, the activity, negative = inhibition in [4] was 5.5% (inactive). In addition, the result in assay [6] was inactive. Moreover, the Potency result in assay [7], in [8] and in assay [16] was “inactive” throughout. In addition, the max response came out at 26.7% in assay [9] (setting [17]) and 32.3% in assay [9] (setting [18]).
